Screening results deposited in PubChem BioAssay by several laboratories.
C2C12 statin = protects C2C12 myotubes from simvastatin toxicity. ATP luminescence, 48 h; scaled: DMSO 0, geranylgeraniol control 100. rescue of ATP level, % at 7.49 µM. 330,000 compounds, 0.78% hits;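 active = mean ATP rescue above about 67%, or every replicate alone reaching that limit, limit read from the data, passing the limit was not always enough; inconclusive = no clear call, values can overlap the other calls; inactive = mean under the limit and some replicate under it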;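 note: myotubes were challenged with 10 µM simvastatin during compound exposure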
MITF act = MITF TRPM1 promoter activation in melanoma cells; SK-MEL-5 TRPM1-promoter luciferase, 24 h; % of positive control, neutral wells = 0; activation, % at 12.5 µM; 300,000 compounds, 0.75% hits; AID 588334;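 active = mean activation of at least 80% with every replicate also reaching 80%; inconclusive = mean reaches 80% but some replicate falls short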;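 note: 0% = neutral control wells and 100% = parthenolide positive control wells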
Wnt bcat act = activates Wnt/beta-catenin signaling in a reporter cell assay; activator, plate reader; activation, % at 9.35 µM; 300,000 compounds, 1.2% hits; AID 743398; in the data active = activation above about 30%, passing the limit was not always enough; inconclusive = no clear call, values can overlap the other calls;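 note: 0% = neutral control wells and 100% = positive control wells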
esBAF inh = inhibitors of esBAF chromatin remodeling in mouse ES cells. reporter increase, % at 12.5 µM. Bmi1-luciferase knock-in reporter, 24 h; 100% = twice the neutral-well signal. 350,000 compounds, 2% hits; in the data active = activation above about 40%; inconclusive = no clear call, values can overlap the other calls;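 note: 0% = median of the plate's neutral control wells and 100% = double that signal; a rise in the Bmi1 reporter signal indicates esBAF inhibition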
FXN GAA850 act = increases GAA850 frataxin promoter reporter activity | 360,000 compounds, 0.56% hits | activation, % at 6 µM | HEK293 lucGAA850 FXN promoter luciferase reporter, 24 h; percent of 10 µM SAHA response;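 active = activation above the average of all compounds screened plus 3 SD, cutoff fixed separately per campaign, cut at about 7.5% in these data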;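 note: 0% = DMSO wells and 100% = 10 µM SAHA wells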
* marks the source's active call; other numbers are inactive results; ? = inconclusive; / = no result given; ! = not confirmed by another sample. Rows were chosen to be rich in hits. Some 3.3% of all compounds tested hit in one or more screens of this group.

SMILES	C2C12 statin	MITF act	Wnt bcat act	esBAF inh	FXN GAA850 act
Cc1ccc(S(=O)(=O)Nc2cccc3c2O[C@@H](CN(C)Cc2ccc(C(F)(F)F)cc2)[C@H](C)CN([C@H](C)CO)C3=O)cc1	101.5*	/	/	-1.2	/
C/C(=N\Nc1nccnc1Cl)c1ccc(O)cc1	-5.3	/	4.7	41.6*	3.6
CCCNC(=O)C[C@@H]1CC[C@H]2[C@H](COc3ccc(NC(=O)C4CCCC4)cc3C(=O)N2C)O1	-9.4	/	/	0.9	/
COc1ccc(-n2nc(C#N)c(Cl)cc2=O)cc1	/	-99.9	-1.1	/	32.8*
COc1ccccc1/C=C/C1C(C(=O)OCC(C)C)=C(C)N=C2SCCC(=O)N21 (stereo not given)	/	-7.0	-1.5	/	3.3
COc1ccc(Nc2ncnc3ccccc23)c(OC)c1	-0.9	15.2	-1.5	10.1	4.4
Cn1cc(Br)c(C(=O)Nc2sc3c(c2C(N)=O)CCCC3)n1	-18.2	85.1*	8.8	67.2*	5.0
COc1ccc(NC(=O)Nc2ccc3c(c2)[C@@H]2C[C@@H](CC(=O)N4CCN(C)CC4)O[C@@H](CO)[C@@H]2O3)cc1	5.7	/	/	-0.5	/
CO[C@H]1CC[C@@H]2CCN(C)C(=O)CC3(CCCCC3)CN(C)C(=O)c3cccc(C#N)c3OC[C@H]1O2	-3.1	/	/	-5.7	/
CC1CCN(C(=O)C2Cc3ccccc3CN2S(=O)(=O)c2ccc(F)cc2)CC1 (stereo not given)	-0.7	-4.5	/	3.1	10.8*
C[C@H](CO)N1C[C@H](C)[C@@H](CN(C)Cc2ccc(C(F)(F)F)cc2)OCCCC[C@H](C)Oc2ccc(NC(=O)Cc3ccccc3)cc2C1=O	25.7	/	/	-3.2	/
O=C(COc1ccc2ccccc2c1)N1CCCC1	2.4	44.5	36.5*	26.3	2.7
COc1ccc(N2C(=O)c3ccccc3NC23CCCCC3)cc1	-15.9	99.1*	27.9	-23.6	0.7
O=C(NC1CCN(C(=O)NCc2ccccc2)CC1)c1ccco1	100.7*	-10.7	/	1.7	1.1
CCNC(=O)C[C@H]1CC[C@@H]2[C@H](COc3ccc(NC(=O)Nc4c(C)noc4C)cc3C(=O)N2C)O1	-6.6	/	/	-0.3	/
C[C@@H]1CN([C@@H](C)CO)C(=O)c2cc(-c3cccnc3)cnc2O[C@H]1CN(C)C(=O)C1CC1	/	/	/	-2.3	/
CO[C@@H]1CN(C)C(=O)c2ccc(NS(C)(=O)=O)cc2OC[C@@H](C)N(CC2CCCCC2)C[C@H]1C	6.1	/	/	-0.5	/
O=C(CN1CCN(c2ccccn2)CC1)NCCc1ccccc1	111.2*	/	-0.6	3.8	1.0
Cc1cc(CN(C)C(=O)c2cc(COc3ccc(C)c(C)c3)on2)on1	4.2	?	0.0	?	5.6
O=C(Nc1ccc(Cl)cc1C(F)(F)F)c1ccccc1Cl	/	13.2	0.9	/	2.5
Cc1[nH]n(-c2cccc(Cl)c2)c(=O)c1C=NCc1ccco1	/	104.9*	8.4	/	5.4
CSCCC(NC(=O)c1ccco1)C(=O)NC1CCC(C)CC1 (stereo not given)	5.6	112.0*	23.6	62.0*	3.7
Cc1ccc(-c2cn3c(n2)SCC3)cc1	-7.1	22.9	65.2*	6.6	5.3
CN(C(=O)/C=C/c1ccccc1)C1CCS(=O)(=O)C1 (stereo not given)	/	-4.6	1.1	/	-1.3
CC(C)c1ccc(NC(=O)C2CC(=O)N=C(N)S2)cc1 (stereo not given)	138.2*	/	0.1	4.5	-0.1
SMILES	C2C12 statin	MITF act	Wnt bcat act	esBAF inh	FXN GAA850 act
CCCNC(=O)N(C)C[C@H]1Oc2cc(C#CC(C)(C)O)ccc2S(=O)(=O)N([C@H](C)CO)C[C@H]1C	3.9	/	/	1.9	/
CC1(C)NC(=O)N(CC(O)COc2cccc(F)c2)C1=O (stereo not given)	-13.1	1.8	-2.4	-1.5	-0.5
Clc1ccc(/C=N/Nc2nc(Cl)nc3ccccc23)cc1	-6.1	/	/	57.9*	4.8
C/C(N)=C(/C#N)C(=O)CSc1nnc(Nc2cccc(C)c2C)s1	13.2	45.1	14.3	85.7*!	3.1
CC1(C)Cc2c(C#N)c(N)n(-c3ccccc3)c(=O)c2CO1	81.5*	3.3	5.2	-8.4	2.5
O=C(Nc1ccccn1)NC1CCCCC1	/	7.1	/	/	-0.1
CC=Cc1ccc2n(c1=O)C[C@@H]1[C@@H](CO)[C@H](C(=O)NCCC)N(C(=O)CC)[C@H]21 (mixture of isomers)	-9.0	/	/	1.3	/
COc1ccccc1NC(=O)CCCc1nc(-c2ccc(OC)c(OC)c2)no1	-3.3	-0.1	-1.1	-5.6	0.0
C[C@@H]1CN([C@H](C)CO)S(=O)(=O)c2ccc(C#Cc3ccncc3)cc2O[C@@H]1CN(C)C(=O)C1CCOCC1	13.9	/	/	-24.6	/
O=C(Nc1ncc(Cc2ccccc2)s1)c1cccs1	-1.3	65.7	/	-16.9	0.8
CCOC(=O)N/N=C\C=C\c1ccc2c(c1)OCO2	/	72.9	49.7*	/	2.4
Cc1ccc(C(=O)CC(=O)c2cccc(F)c2)c(O)c1	1.6	/	/	46.2*	1.0
CCC(=O)Nc1cc2nn(-c3ccccc3)nc2cc1Cl	-8.2	6.9	37.6*	36.4	6.3
COc1ccc(C(=O)N2CCN(c3ccc(C(C)=O)cc3)CC2)cc1S(=O)(=O)N1CCCC1	16.4	-1.5	7.4	47.7*	3.6
COc1ccc(Cc2nc3ccc(C(=O)N4CCCC4)cc3o2)cc1	11.4	57.2	29.3	70.5*	5.8
O=C(Nc1cccc(O)c1)c1ccc(Br)c(S(=O)(=O)N2CCCCC2)c1	-22.3	32.8	-10.6	65.7*	-0.9
C[C@H]1CN([C@@H](C)CO)C(=O)c2cc(NS(=O)(=O)c3cn(C)cn3)ccc2O[C@H]1CN(C)Cc1ccc(-c2ccccc2)cc1	35.3	/	/	-4.6	/
CCNC(=O)C[C@@H]1CC[C@@H]2[C@H](COc3ccc(NC(=O)Nc4ccc(C)cc4)cc3C(=O)N2C)O1	8.0	/	/	4.3	/
O=C/C(=C\Nc1ccccn1)c1nc2cc(Cl)ccc2o1	/	-3.0	-5.6	46.7*	4.7
CCCNC(=O)N(C)C[C@@H]1Oc2ncc(-c3ccc(OC)cc3)cc2C(=O)N([C@H](C)CO)C[C@@H]1C	9.8	/	/	5.2	/
CC(C)(C)C(=O)Nc1nc2cc3c(cc2s1)OCO3	-3.0	?	42.5*	28.8	3.4
COc1ccc(Cc2nc(-c3ccncc3)no2)cc1	/	12.0	-0.1	/	-1.7
Cc1cccnc1NC(=O)Nc1ccccc1	4.3	?	14.2	40.9	3.9
O=C(CCCOc1ccc(Cl)cc1Cl)Nc1ccccc1C(=O)O	3.4	50.1	?	78.9*	2.4
CC(=O)Oc1ccc2c(=O)c(-c3ccccc3)coc2c1	/	63.4	41.1*	/	5.5
COc1cccc(CNC(=O)C[C@H]2C=C[C@@H](NC(C)=O)[C@H](CO)O2)c1	-1.1	/	/	5.6	/
O=c1c2ccccc2nc(N/N=C/c2c(O)ccc3ccccc23)n1O	-16.4	-25.6	/	-3.1	-6.2
O=C(Nc1ccc2c(c1)OCO2)c1ccc(CO)cc1	-1.0	34.8	48.3*	38.3	2.2
CCc1nc2cc3sc(CC)nc3cc2s1	4.5	64.0	16.1	76.2*	7.1
NC(=O)c1c(NC(=O)c2ccccc2Cl)sc2c1CCC2	0.0	/	8.6	?	4.0
